# Measurements taken from PubChem BioAssay (Tox21).
# Unmarked numbers belong to inactive results. Records with an inconclusive call do not appear. Where a call stands in place of a potency, no number is given. Calls of active or inactive are those of the source. Unless noted, the call rests on the fitted dose curve; in most records, active means well fitted curve in the direction sought with a large enough effect in the repeat runs; inconclusive means weak or mixed curves; inactive means no such curve, though single readings can be large; an effect the other way counts as inactive or inconclusive.
# Legend:
# [1] = qHTS assay to identify small molecule antagonists of the androgen receptor (AR) signaling pathway using the MDA cell line in the presence of 0.5 nM R1881 - cell viability counter screen (AID 1259242); further: nearly all actives have a fitted effect of over 45% in size
# How it was run: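 Steps: plate MDA-kb2 cells, rest 5 hr at 37C without CO2; pin in compounds in DMSO; add R1881 to 0.5 nM final; incubate 16 hr; add CellTiter-Fluor, 30 min; read fluorescence.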
# [2] = biological target: Estrogen receptor (Homo sapiens) (UniProt P03372); experiment: qHTS assay to identify small molecule antagonists of the estrogen receptor alpha (ER-alpha) signaling pathway using the BG1 cell line in the presence of 0.1 nM 17-beta-estradiol (AID 1259244); further: nearly all actives have a fitted effect of over 50% in size; further: potency means the concentration at half of the fitted maximal effect
# How it was run: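 Antagonist mode: compounds in DMSO are pinned onto VM7Luc4E2 reporter cells, 0.1 nM final 17beta-estradiol is added, and after 22 h at 37C luciferase luminescence is measured with ONE-Glo.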
# [3] = qHTS assay to identify small molecule HDAC inhibitors (AID 1259364);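 further: wild-type HCT-116 cells with endogenous class I/II HDAC activity; top concentration of the series differs between compounds; nearly all actives have a fitted effect of over 45% in size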
# How it was run: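 Cells (HCT-116, wild type) are seeded at 1,500 per well, incubated overnight, treated with compound in DMSO for 2 hr, then developed with HDAC-Glo I/II reagent for 30 min at room temperature.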
# [4] = qHTS assay to identify small molecule HDAC inhibitors - cell viability counter screen (AID 1259365); further: series mostly up to about 92 µM; nearly all actives have a fitted effect of over 50% in size
# How it was run: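 Wild-type HCT-116 cells were seeded at 1,500 per well, incubated overnight at 37 C, then exposed to compounds in DMSO for 2hr. Viability was read by CellTiter-Glo luminescence after 30min at room temperature.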
# [5] = qHTS assay to identify small molecule agonists of the sonic hedgehog signaling (Shh) pathway - cell viability counter screen (AID 1259366); further: nearly all actives have a fitted effect of over 50% in size
# How it was run: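 NIH/3T3-derived 3T3 Gli1-Luc cells (stable Gli1-responsive firefly luciferase reporter) were seeded, rested 4 hr at 37 C/5% CO2, then exposed to compounds in DMSO for 24 hr; viability was read by CellTiter-Fluor fluorescence in the same wells.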
# [6] = qHTS assay to identify small molecule antagonists of the sonic hedgehog signaling (Shh) pathway - cell viability counter screen (AID 1259367); further: nearly all actives have a fitted effect of over 55% in size
# How it was run: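 Conditioned medium drove Shh signaling in 3T3 Gli1-Luc cells exposed to compounds at 37C and 5% CO2. Viability was determined from CellTiter-Fluor fluorescence, with reagent incubated 1 hr after 23 hr of treatment.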
# [7] = qHTS assay to identify small molecule agonists of the sonic hedgehog signaling (Shh) pathway (AID 1259368; calls by dose curve; further: series mostly up to about 92 µM; nearly all actives have a fitted effect of over 15% in size)
# How it was run: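 Cells of a mouse NIH/3T3 clone stably expressing luciferase under the Gli1 transcriptional response element are exposed to test chemicals for 24 hr at 37 C. Pathway activation is detected as a rise in luminescence.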
# [8] = qHTS assay to identify small molecule antagonists of the sonic hedgehog signaling (Shh) pathway (AID 1259369; calls by dose curve; further: nearly all actives have a fitted effect of over 45% in size)
# How it was run: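 Cells are plated and held 4hr at 37 C, compounds (DMSO) are pinned in, conditioned medium is added to stimulate the pathway, and after 24hr luciferase reagent is added for 30min before luminescence is read.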
# [9] = biological target: Estrogen receptor beta (Homo sapiens) (UniProt Q92731); experiment: qHTS assay to identify small molecule agonists of the estrogen receptor beta (ER-beta) signaling pathway (AID 1259377; active means well fitted activation curve with a large enough effect in the signal ratio in the repeat runs, not every such curve was filed as active; the % refers to the signal ratio)
# How it was run: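 ER-beta-UAS-bla HEK293T (GripTite) cells carrying a UAS-driven beta-lactamase reporter, in medium with 2% charcoal-stripped FBS, were exposed to compounds for 16 hr at 37C; LiveBLAzer B/G FRET substrate was then added and fluorescence read after 2 hours at room temperature.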
# [10] = biological target: Estrogen receptor beta (Homo sapiens) (UniProt Q92731); experiment: qHTS assay to identify small molecule antagonists of the estrogen receptor beta (ER-beta) signaling pathway (AID 1259378; active means well fitted inhibition curve with a large enough effect in the signal ratio in the repeat runs, not every such curve was filed as active; the % refers to the signal ratio)
# How it was run: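 ER-beta-UAS-bla HEK293T (GripTite) cells in 2% charcoal-stripped FBS medium were preincubated 6 hr at 37C, dosed with compound, then stimulated with 1 nM E2 (final) for 16 hr; beta-lactamase reporter read by B/G FRET fluorescence after 2 hr substrate loading.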
# [11] = qHTS assay to identify small molecule agonists of the androgen receptor (AR) signaling pathway in the presence of an antagonist - cell viability counter screen (AID 1259379);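 further: MDA-kb2 human breast cancer cells carrying an MMTV luciferase reporter; series mostly up to about 92 µM; nearly all actives have a fitted effect of over 25% in size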
# How it was run: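 Cytotoxicity is assessed by CellTiter-Fluor in MDA-kb2 cells carrying an MMTV-driven luciferase reporter. Cells receive 3.0uM nilutamide plus compounds at 15 concentrations and incubate 16 hr at 37C without CO2 before fluorescence reading.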
# [12] = qHTS assay to identify small molecule agonists of the estrogen receptor beta (ER-beta) signaling pathway - cell viability counter screen (AID 1259380); further: nearly all actives have a fitted effect of over 30% in size; further: potency means the concentration at half of the fitted maximal effect
# How it was run: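 Cytotoxicity is measured in parallel with the reporter screen: after 16 hr compound exposure at 37C and a 2 hr LiveBLAzer step, CellTiter-Glo is added to the same ER-beta-UAS-bla HEK293T wells and luminescence read after 30 min.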
# [13] = qHTS assay to identify small molecule antagonists of the estrogen receptor beta (ER-beta) signaling pathway - cell viability counter screen (AID 1259382); further: series mostly up to about 92 µM; nearly all actives have a fitted effect of over 55% in size
# How it was run: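 Cytotoxicity counter screen multiplexed with the beta-lactamase antagonist assay: GripTite HEK293T ER-beta-bla cells were treated 16 hr with test chemicals in the presence of 1nM 17-beta-estradiol, and viability was measured by CellTiter-Glo.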
# [14] = biological target: Estrogen receptor (Homo sapiens) (UniProt P03372); experiment: qHTS assay to identify small molecule agonists of the estrogen receptor alpha (ER-alpha) signaling pathway in the presence of an antagonist (AID 1259383; calls by dose curve; further: top concentration of the series differs between compounds; nearly all actives have a fitted effect of over 15% in size)
# How it was run: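 Agonist-mode confirmation in the presence of the ER antagonist ICI-182,780 at 10.0nM final. Breast-derived VM7Luc4E2 reporter cells were exposed to compounds for 22hr, and ERE-driven luciferase was quantified by luminescence.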
# [15] = qHTS assay to identify small molecule agonists or antagonists of the thyroid stimulating hormone receptor (TSHR) signaling pathway - wild type cell line counter screen (AID 1259384; calls by dose curve)
# How it was run: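 Wild-type HEK293 cells were plated 18 h at 37 C/5% CO2, pin-dosed with compound plus Ro20-1724 medium, held 30 min at room temperature, then given cAMP-d2 and anti-cAMP-cryptate; fluorescence was read after 1 h. Fifteen concentrations, triplicate.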
# [16] = qHTS assay to identify small molecule agonists of the estrogen receptor alpha (ER-alpha) signaling pathway in the presence of an antagonist - cell viability counter screen (AID 1259386);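 further: series mostly up to about 92 µM; cells exposed to compounds for 22 h at 37 °C before the viability read; nearly all actives have a fitted effect of over 30% in size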
# How it was run: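 Cytotoxicity was measured in parallel with the ERE-luciferase agonist screen, in the same wells. The cells were VM7Luc4E2, which endogenously express ER-alpha, and treatment was with compounds plus 10.0nM ICI-182,780 for 22hr.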
# [17] = qHTS assay to identify small molecule phospholipidosis (PLD) inducers (AID 1259344; active means well fitted curve in the direction sought with a large enough effect; an effect the other way counts as inactive or inconclusive)
# How it was run: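 After 4 h attachment on collagen I, HepG2 cells were dosed with compound alongside LipidTOX Red, kept 24 h at 37 C, fixed, and imaged for lamellar phospholipid pits.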
# [18] = biological target: Thyrotropin receptor (Homo sapiens) (UniProt P16473); experiment: qHTS assay to identify small molecule antagonists of the thyroid stimulating hormone receptor (TSHR) signaling pathway (AID 1259385; calls by dose curve; further: nearly all actives have a fitted effect of over 20% in size)
# How it was run: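 TSHR-HEK293 cells were plated and held 18 h at 37C/5% CO2, then given compound plus Ro20-1724 and stimulated with TSH at 1.5 ng/mL final. After 30 min at room temperature, cAMP was detected with cAMP-d2/anti-cAMP-cryptate (1 h) by fluorescence.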
# Estrogen receptor (Homo sapiens), sequence (P03372 whole entry, looked up): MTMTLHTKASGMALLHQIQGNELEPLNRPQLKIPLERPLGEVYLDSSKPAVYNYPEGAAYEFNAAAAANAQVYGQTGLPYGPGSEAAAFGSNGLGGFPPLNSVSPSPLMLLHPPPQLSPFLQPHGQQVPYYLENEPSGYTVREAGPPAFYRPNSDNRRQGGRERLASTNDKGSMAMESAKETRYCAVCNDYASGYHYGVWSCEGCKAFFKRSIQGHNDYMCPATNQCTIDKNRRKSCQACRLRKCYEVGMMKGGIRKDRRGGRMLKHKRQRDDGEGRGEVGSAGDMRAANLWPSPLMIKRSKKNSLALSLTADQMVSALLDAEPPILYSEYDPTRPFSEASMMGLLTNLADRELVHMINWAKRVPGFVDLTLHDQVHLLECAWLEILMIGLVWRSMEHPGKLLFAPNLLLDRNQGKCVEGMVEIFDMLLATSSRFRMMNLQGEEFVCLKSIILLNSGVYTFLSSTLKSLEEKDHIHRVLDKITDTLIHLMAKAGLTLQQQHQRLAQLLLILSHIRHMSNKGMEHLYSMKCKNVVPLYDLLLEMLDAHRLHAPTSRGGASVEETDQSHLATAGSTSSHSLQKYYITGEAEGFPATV
# Thyrotropin receptor (Homo sapiens), sequence (P16473 whole entry, looked up): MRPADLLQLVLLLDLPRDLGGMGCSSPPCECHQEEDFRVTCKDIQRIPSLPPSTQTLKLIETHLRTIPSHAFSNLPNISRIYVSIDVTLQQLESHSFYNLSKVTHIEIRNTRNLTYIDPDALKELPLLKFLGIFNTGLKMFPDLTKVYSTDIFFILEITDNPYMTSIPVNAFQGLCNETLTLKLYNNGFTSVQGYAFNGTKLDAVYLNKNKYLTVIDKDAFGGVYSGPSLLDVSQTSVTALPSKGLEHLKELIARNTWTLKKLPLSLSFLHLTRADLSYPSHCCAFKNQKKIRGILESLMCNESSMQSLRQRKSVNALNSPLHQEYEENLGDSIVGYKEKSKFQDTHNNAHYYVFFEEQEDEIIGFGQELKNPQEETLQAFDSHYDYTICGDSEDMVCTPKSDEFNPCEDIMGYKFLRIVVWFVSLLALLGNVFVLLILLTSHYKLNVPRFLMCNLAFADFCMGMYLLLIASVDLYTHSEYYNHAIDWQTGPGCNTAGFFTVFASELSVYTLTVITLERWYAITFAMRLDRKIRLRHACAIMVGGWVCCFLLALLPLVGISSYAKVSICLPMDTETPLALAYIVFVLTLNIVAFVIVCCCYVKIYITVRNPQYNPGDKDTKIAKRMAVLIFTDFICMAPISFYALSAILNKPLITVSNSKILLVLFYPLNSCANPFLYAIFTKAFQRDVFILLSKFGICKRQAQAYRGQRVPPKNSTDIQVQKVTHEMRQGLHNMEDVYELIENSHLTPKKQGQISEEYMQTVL
# Estrogen receptor beta (Homo sapiens), sequence (Q92731 whole entry, looked up): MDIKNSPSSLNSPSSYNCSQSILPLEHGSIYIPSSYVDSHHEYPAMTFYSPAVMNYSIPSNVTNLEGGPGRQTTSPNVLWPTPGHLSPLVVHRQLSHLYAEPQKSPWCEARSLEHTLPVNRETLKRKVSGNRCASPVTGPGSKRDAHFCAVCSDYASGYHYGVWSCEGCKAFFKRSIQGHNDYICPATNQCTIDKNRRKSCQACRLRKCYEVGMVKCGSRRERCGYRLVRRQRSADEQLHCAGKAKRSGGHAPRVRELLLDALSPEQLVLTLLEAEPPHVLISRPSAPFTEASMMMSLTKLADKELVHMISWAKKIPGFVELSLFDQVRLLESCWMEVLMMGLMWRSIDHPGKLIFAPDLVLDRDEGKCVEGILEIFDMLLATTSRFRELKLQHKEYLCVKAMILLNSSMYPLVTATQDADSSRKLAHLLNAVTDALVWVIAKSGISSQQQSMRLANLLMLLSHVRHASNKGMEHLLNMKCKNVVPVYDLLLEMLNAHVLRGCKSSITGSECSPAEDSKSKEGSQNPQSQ
Compound,Potency [1],Potency [2],Potency [3],Potency [4],Potency [5],Potency [6],Potency [7],Potency [8],Potency [9],Potency [10],Potency [11],Potency [12],Potency [13],Potency [14],outcome [15],Potency [16],outcome [17],Potency [18]
CCCOCCOCCO,inactive,inactive,inactive,inactive,inactive,inactive,inactive,inactive,inactive,inactive,inactive,inactive,inactive,inactive,inactive,inactive,,
CCn1cc(C(=O)O)c(=O)c2cc(F)c(N3CCNCC3)nc21,inactive,inactive,,inactive,inactive,inactive,inactive,inactive,inactive,inactive,inactive,inactive,inactive,inactive,inactive,inactive,inactive,
NC(=O)Nc1ccc(Cl)cc1,inactive,inactive,inactive,inactive,inactive,inactive,inactive,inactive,inactive,,inactive,inactive,,inactive,inactive,inactive,,inactive
O=C(CCCCCCC(=O)Nc1ccccc1)NO,inactive,3.35 µM (active),,,,,,,,,inactive,2.66 µM (active),,inactive,inactive,inactive,inactive,inactive
CCN(Cc1cccc(S(=O)(=O)O)c1)c1ccc(C(=C2C=CC(=[N+](CC)Cc3cccc(S(=O)(=O)[O-])c3)C=C2)c2ccccc2)cc1,inactive,inactive,inactive,inactive,inactive,inactive,inactive,inactive,,,inactive,inactive,inactive,inactive,inactive,inactive,,inactive
COc1cc2[nH]c(=O)[nH]c(=O)c2cc1OC,inactive,inactive,inactive,inactive,inactive,inactive,inactive,inactive,,,inactive,inactive,inactive,inactive,inactive,inactive,,inactive
